# Reference: PubChem BioAssay (NCATS)
# Results filed as inconclusive are left out. Values without a mark were called inactive. Activity calls are given as the source filed them. Calls follow the shape of the dose curve; as a rule, active = well fitted inhibition curve with a large enough effect; inconclusive = small, poorly fitted or top-dose-only effect; inactive = flat fitted curve, though single readings scatter.
# Tested on: HEK293
# Assay: Cytotoxic Profiling of Annotated Libraries Using Quantitative High-Throughput Screening (AID 1296008); also: nearly all actives have a fitted effect of over 60% in size
# Conditions: Five cell lines viability, CellTiter-Glo ATP luminescence, 48-72 h; max response: active compounds read low
# How it was run: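 Cytotoxicity was measured as CellTiter-Glo ATP luminescence, read after 10 min at room temperature. Compound treatment of the cells lasted 48 or 72 hr at 37 degrees Celsius in a qHTS format.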
# % is scaled to controls: 0 for no effect and ±100 for the full control effect; potency is read from the fitted curve at half-maximal effect.
SMILES,max response,Potency
CCCOc1ccc(-c2nc(OC)c3ccccc3n2)cc1,4.19%,
CCS(=O)(=O)N1CCN(c2ccc(Nc3ncc(C(N)=O)c(NC4CC4)n3)cc2)CC1,,7.31 µM (active)
CC(C)(C)OC(=O)N1CCC(OCc2nc(-c3ccncc3)no2)CC1,0.811%,
CC1(C)C=CN2C(=O)C3=CCCN3C(=O)[C@@H]2C[C@@]12Nc1ccccc1C2=O,-9.52%,
COc1cc2c(cc1OC)N1C(=O)C[C@]34C=CCN5CC[C@@H]2[C@@H](CC3)[C@]514,-26.4%,
CN(c1ccccc1CNc1nc(Nc2ccc3c(c2)CC(=O)N3)ncc1C(F)(F)F)S(C)(=O)=O,,2.31 µM (active)
COC1CC(OC2CCC3(C)C(=CCC4C3C(OC(C)=O)C(OC(=O)/C=C/c3ccccc3)C3(C)C(C(C)O)CCC43O)C2)OC(C)C1OC1CC(OC)C(OC2OC(C)C(OC3OC(CO)C(O)C(O)C3O)C(OC)C2O)C(C)O1 (centres undefined),-2.45%,
CC1COC2(OC3CC4C5CC(O[C@@H]6O[C@H](C)[C@@H](O[C@@H]7O[C@@H](C)[C@H](O)[C@@H](O)[C@H]7O)[C@H](O)[C@H]6O)C6CC(O)CCC6(C)C5CCC4(C)C3C2C)C(O)C1 (some centres undefined),3.68%,
CC[C@]1(O)CC2CN(CCc3c([nH]c4ccccc34)[C@@](C(=O)OC)(c3cc4c(cc3OC)N(C)[C@H]3[C@@](O)(C(=O)OC)[C@H](OC(C)=O)[C@]5(CC)C=CCN6CC[C@]43[C@@H]65)C2)C1 (some centres undefined),,0.0651 µM (active)
c1cn2cc(-c3ccc4cn[nH]c4c3)nc(Nc3ccc(N4CCOCC4)cc3)c2n1,,18.4 µM (active)
CC1(C)CCCC2(C)C1C(O)C=C(CO)C2(O)CO (centres undefined),-0.916%,
O=C1NC(Cc2ccccc2)C(=O)N2CCCC12 (centres undefined),-1.73%,
Cc1ccc(NC(=O)Nc2cc(C(F)(F)F)ccc2F)cc1Nc1ccc2c(c1)NC(=O)/C2=C\c1ccc[nH]1,,11.6 µM (active)
O=C(NCc1ccc(S(=O)(=O)c2cc(F)cc(F)c2)cc1)c1ccc2nccn2c1,,0.0052 µM (active)
